# Reference: paper PMC5540273 (PLoS ONE, 2017)
# How the values were obtained:
# [1] = test system: ZAK
# [2] = test system: AAK1; conditions: concentration: 1 μM, replicates: in singlicate; n = 1
# [3] = test system: ABL1-nonphosphorylated; conditions: concentration: 1 μM, replicates: in singlicate; n = 1
# [4] = test system: ABL1-phosphorylated; conditions: concentration: 1 μM, replicates: in singlicate; n = 1
# [5] = test system: ABL2; conditions: concentration: 1 μM, replicates: in singlicate; n = 1
# [6] = test system: T1, p38-alpha
# T1 construct: gene MAPK14
# [7] = test system: T2, YSK4
# T2 construct: gene MAP3K19
# 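For %Inh in this document: KINOMEscan kinase panel screen.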
# 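For Kd in this document: kd values determined as follow-up on hits from a single-replicate KINOMEscan panel screen.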
Compound,Kd [1] [nM],%Inh [2] [%],%Inh [3] [%],%Inh [4] [%],%Inh [5] [%],Kd [6] [nM],Kd [7] [nM]
O=C(NCCNc1ccnc(Nc2ccc(F)cc2)n1)Nc1ccc2c(c1)OCO2 [GSK1379882],> 10000,20,0,0,0,,
Cn1c(=O)c(F)c(Nc2ccc(I)cc2F)c2c(=O)n(OC[C@H](O)CO)cnc21,,10,54,41,3,,
OCCCNc1nccc(-c2c(-c3cccc(C(F)(F)F)c3)nn3cc(C(F)(F)F)ccc23)n1 [GW630813],,0,0,0,0,1300,
O=C(Nc1n[nH]c2nc(-c3ccccc3)c(Br)cc12)C1CC1 [SB-708998],,8,43,11,2,,640
Nc1nc(-c2ccccc2F)c(-c2ccnc3ccccc23)s1 [GW560459],,12,0,0,3,240,
COc1ccc(Nc2nccc(N3CCC(NS(=O)(=O)c4ccc(NC(C)=O)cc4)C3)n2)cc1 (stereo not drawn) [GSK1379729],,0,0,0,20,> 10000,
Cc1nn2c(=O)cc(N3CCOCC3)nc2n1Cc1cccc(Cl)c1Cl [GSK2342769],,14,0,0,9,,
O=C(Nc1ccc2c(c1)OCO2)NC1CCN(c2ccnc(NCc3ccc(F)cc3)n2)CC1 [GSK1379859],,0,0,0,0,,
COc1cc2nccc(Nc3ccc(OCc4ccc(NC(C)=O)cc4)cc3)c2cc1OC.Cl [GW440135],,0,17,0,4,,
Nc1n[nH]c2ncc(-c3ccccc3)cc12 [SB-517081],,36,0,18,17,,
